Laboratory results: the supplement of paper PMC6555819

Columns and labels:
Assay in all cases: PBM binding z-score (relative to random genomic background probes); higher = stronger binding; sequences stand for … in GC…GCGATTGACAGCGTAGAATGAAGG
[1] = test system: FXR:RXRa (NR concentration 270 nM, RXRa partner concentration 90 nM)
Procedure, shortened: (§1)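 Ligand-free nuclear receptor dimers were bound for 1 h to custom Agilent 4×180K protein-binding microarrays. Detection used antibodies against each partner (one per run). Binding z-scores rest on regression-normalized fluorescence, with random background probes as the reference.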

[2] = test system: LXRa:RXRa (NR concentration 270 nM, RXRa partner concentration 90 nM)
Procedure, shortened: as §1

[3] = test system: LXRa homodimer (NR concentration 270 nM)
Procedure, shortened: as §1

[4] = test system: LXRb:RXRa (NR concentration 270 nM, RXRa partner concentration 90 nM)
Procedure, shortened: as §1

[5] = test system: LXRb homodimer (NR concentration 270 nM)
Procedure, shortened: as §1

[6] = test system: PPARa:RXRa (NR concentration 270 nM, RXRa partner concentration 90 nM)
Procedure, shortened: as §1

[7] = test system: PPARg:RXRa (NR concentration 180 nM, RXRa partner concentration 90 nM)
Procedure, shortened: as §1

[8] = test system: PPARg:RXRa 270nM:90nM, anti-RXR (NR concentration 270 nM, RXRa partner concentration 90 nM)
Procedure, shortened: as §1

[9] = test system: PPARg:RXRa 30nM:10nM, anti-RXR (NR concentration 30 nM, RXRa partner concentration 10 nM)
Procedure, shortened: as §1

[10] = test system: PPARg:RXRa 90nM:30nM, anti-RXR (NR concentration 90 nM, RXRa partner concentration 30 nM)
Procedure, shortened: as §1

[11] = test system: PPARg:RXRa DBDmut IVT, anti-RXR (DBD mutation: RXRa K156A/R161A, NR concentration 270 nM, RXRa partner concentration 90 nM)
Procedure, shortened: as §1

[12] = test system: PPARg:RXRa IVT, anti-PPARg (NR concentration 270 nM, RXRa partner concentration 90 nM)
Procedure, shortened: as §1

[13] = test system: PPARg DBDmut:RXRa IVT, anti-PPARg (DBD mutation: PPARg1 K132A/R137A, NR concentration 270 nM, RXRa partner concentration 90 nM)
Procedure, shortened: as §1

[14] = test system: PPARg DBDmut IVT, anti-PPARg (DBD mutation: PPARg1 K132A/R137A, NR concentration 270 nM)
Procedure, shortened: as §1

[15] = test system: PPARg homodimer (NR concentration 180 nM)
Procedure, shortened: as §1

[16] = test system: PXR:RXRa (NR concentration 270 nM, RXRa partner concentration 90 nM)
Procedure, shortened: as §1

[17] = test system: PXR homodimer (NR concentration 270 nM)
Procedure, shortened: as §1

[18] = test system: RARa:RXR (NR concentration 270 nM, RXRa partner concentration 90 nM)
Procedure, shortened: as §1

[19] = test system: RARa homodimer (NR concentration 270 nM)
Procedure, shortened: as §1

[20] = test system: RARb:RXRa (NR concentration 270 nM, RXRa partner concentration 90 nM)
Procedure, shortened: as §1

Sequence | PBM binding z-score [1] | PBM binding z-score [2] | PBM binding z-score [3] | PBM binding z-score [4] | PBM binding z-score [5] | PBM binding z-score [6] | PBM binding z-score [7] | PBM binding z-score [8] | PBM binding z-score [9] | PBM binding z-score [10] | PBM binding z-score [11] | PBM binding z-score [12] | PBM binding z-score [13] | PBM binding z-score [14] | PBM binding z-score [15] | PBM binding z-score [16] | PBM binding z-score [17] | PBM binding z-score [18] | PBM binding z-score [19] | PBM binding z-score [20]
TCATATAGGTAAACAGGTGAAAGTTCGTAAGTTA | 1.01 | 1.3 | 1.04 | 1.4 | -0.228 | 4.15 | 7.28 | 6.52 | 5.93 | 7.06 | 4.94 | 5.28 | 1.8 | 1.15 | 1.88 | 2.07 | 2.12 | 2.61 | 2.02 | 1.25
GCATATAGGTAATACAAGGTGGAAGTCCGATTGT | 0.184 | 0.265 | -0.224 | -0.272 | -0.619 | 0.775 | 0.978 | 0.953 | 0.435 | 0.586 | 4.14 | 2.47 | 1.2 | 0.302 | -0.138 | 0.192 | 0.041 | 0.731 | 0.593 | 0.0105
ATTATTAGTTGACTTAGGGCAACCGATACGACGC | 0.735 | 0.64 | 1.16 | 0.949 | 1.32 | 0.727 | 1.09 | 0.586 | 0.719 | 0.975 | 0.113 | 0.899 | 2.01 | 2.21 | 2.16 | 1.14 | 1.53 | 0.95 | 2.43 | 1.12
CCAGACAGGTGAAAGGTAATTCAGTCTGGTACGC | 0.605 | 0.764 | -0.068 | 0.645 | -0.433 | 3.29 | 5.24 | 5.83 | 4.2 | 5.95 | 2.07 | 2.63 | -0.0152 | -0.567 | 1.43 | 0.676 | -0.138 | 1.49 | 0.566 | 0.958
GTACCAAGTTGAATAGGTCGTTGATGAGTAGGCG | 0.0295 | 0.289 | -0.317 | 0.163 | -0.262 | 0.893 | 0.208 | 0.125 | -0.197 | -0.278 | -0.264 | 0.17 | 0.192 | 0.767 | 0.638 | 0.225 | 0.216 | 0.609 | 0.578 | 0.926
CGAACTAGTTCATTGACAGGACAGTGAATAGTAA | 0.24 | 0.585 | 0.0589 | 0.212 | -0.317 | 0.375 | 0.284 | 0.0577 | -0.0865 | -0.122 | 0.941 | 0.504 | 0.647 | 0.333 | 0.0581 | 1.09 | 0.739 | 0.372 | 0.437 | 1.25
CCAGACAGATGAAAGGTAACTCAGTCTGGTACGC | -0.273 | 0.0444 | -0.381 | 0.156 | -0.167 | 0.579 | 0.879 | 1.21 | 0.636 | 0.829 | -0.108 | -0.154 | -0.0341 | -0.512 | 0.444 | 0.0908 | 0.0132 | 0.186 | 0.861 | 0.167
CTACCAAGGTGATCAAGGTCGTTGATTACTATTC | 0.873 | 0.837 | 0.0949 | 1.29 | -0.12 | 1.65 | 0.258 | 0.508 | -0.15 | 0.529 | 1.11 | 1.31 | 0.364 | -0.201 | 0.492 | 2.22 | 1.77 | 1.33 | 0.0994 | 1.32
CGGCCAAGGTCAATGCTAGGTCAGTGAAAGCATT | 6.95 | 5.47 | 1.75 | 4.08 | 0.00864 | 5.19 | 4.4 | 4.78 | 1.47 | 3.21 | 3.06 | 3.69 | -0.404 | -1.18 | 4.15 | 4.73 | 0.802 | 5.67 | 0.406 | 5.24
ATATGTAGGTTACATCCGGATCATTCAGGCTATG | 0.642 | 3.17 | 0.493 | 1.65 | 0.498 | 3.35 | 5.19 | 4.14 | 1.64 | 3.4 | 7.7 | 7.49 | 3.14 | 2.67 | 1 | 0.73 | 0.559 | 1.04 | 0.899 | 1.05
CGTCCAAAGTCAGAGAGGTCAGTGAATGCCGAGT | 1.93 | 2.04 | 1.25 | 1.98 | 0.362 | 2.51 | 0.249 | 0.942 | -0.0025 | 0.475 | 0.254 | 0.644 | -0.212 | -0.647 | 1.79 | 3.05 | 1.35 | 2.85 | 0.862 | 3.27
CCGAATGGGGCAGAAAGGTTACCATACCATCCGG | 0.445 | 0.679 | 0.189 | 0.904 | -0.832 | 2.53 | 2.67 | 4.16 | 2.22 | 3.95 | 0.269 | 1 | -1.13 | -0.938 | 0.818 | 1.11 | 0.134 | 1.8 | -0.0696 | 1.89
ATACCAAGGTGATCGGGAGGTCGTTGATACTAAC | 1.36 | 0.921 | 0.848 | 1.34 | 0.329 | 1.55 | 0.591 | 0.404 | 0.193 | 0.12 | 0.345 | 1.15 | 0.229 | 0.179 | 1.3 | 2.92 | 1.26 | 2.08 | 0.622 | 1.31
CGTCCAAGGTCAGCAGTTCAGTGAAAGCGACGTG | 5.17 | 3.5 | 0.594 | 2.73 | -0.167 | 4.42 | 2.78 | 3.37 | 0.482 | 1.82 | 2.51 | 2.84 | 0.0799 | 0.847 | 1.67 | 3.52 | 1.29 | 3.96 | 0.38 | 5.29
